HT1080 IDH1KD tx: qHTS for induction of synthetic lethality in tumor cells producing 2HG: qHTS for the HT-1080-IDH1KD cell line. Potency, µM (top dose mostly 46.1 µM), for the others: at the top dose activity, negative = toxicity, hits mostly cytotoxic. HT-1080 IDH1 knockdown viability, ATP luminescence, 48 h. 360,000 tested, 2% active;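 further: potency means the concentration at half of the fitted maximal effect; 0% = DMSO wells and -100% = cell-free medium wells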
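Knockdown cells (IDH1KD HT-1080) received compounds 2 h after plating at 750 cells/well and were kept 48 h at 37 °C in 5% FBS RPMI. A CellTiter-Glo luminescence read gave % activity for curve fitting.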
DT40 TDP1 CPT: qHTS for Inhibitors of human tyrosyl-DNA phosphodiesterase 1 (TDP1): qHTS in cells in presence of CPT; chicken DT40 Tdp1-/-;hTDP1 cells + 20 nM CPT, ATP luminescence, 48 h; Potency, µM (doses to about 46.2 µM), for inactives: top-dose activity change, negative = growth inhibition, most hits filed as inhibitors; 420,000 tested, 12% active; further: potency means the concentration at half of the fitted maximal effect; nearly all actives have a fitted effect of over 55% in size
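Chicken DT40 Tdp1-/- cells stably complemented with human TDP1 were seeded at 400 cells/well in medium containing 20 nM camptothecin, exposed to pin-transferred compounds, and grown at 37 °C for at least 48 hr. Viability was read as ATP luminescence.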
HT1080-NT tox: qHTS for induction of synthetic lethality in tumor cells producing 2HG: qHTS for the HT-1080-NT fibrosarcoma cell line; AID 686970, 2013; 360,000 tested, 1.6% active; HT-1080-NT fibrosarcoma viability, CellTiter-Glo ATP luminescence, 48 h; Potency, µM (titrated, usually from 46.1 µM), inactives show at the top dose activity, negative = less viability, usual class: cytotoxic;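 further: NT is the 2HG producing partner of a matched IDH1 knockdown line; potency means the concentration at half of the fitted maximal effect; 0% = DMSO-treated cells and -100% = media-only wells without cells; nearly all actives have a fitted effect of over 55% in size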
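Fibrosarcoma NT cells, 750 per well in 5% FBS RPMI, were exposed to compound for 48 hours. Viability: CellTiter-Glo luminescence.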
DT40 TDP1 no CPT: qHTS for Inhibitors of human tyrosyl-DNA phosphodiesterase 1 (TDP1): qHTS in cells in absence of CPT | AID 686978, 2013 | Potency, µM (top dose mostly 46.2 µM), for inactives: top-dose activity change, negative = growth inhibition, most hits filed as inhibitors | 420,000 tested, 15% active | DT40 Tdp1-/- hTDP1 cells, no CPT, ATP luminescence, 48 h; further: potency means the concentration at half of the fitted maximal effect; nearly all actives have a fitted effect of over 55% in size
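Chicken DT40 Tdp1-/- cells stably complemented with human TDP1 were seeded at 400 cells/well with DMSO in place of 20 nM camptothecin. After compound pinning, cells grew at least 48 hr at 37 °C; viability read by CellTiter-Glo luminescence.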
IL1B secr inh: qHTS for Inhibitors of Inflammasome Signaling: IL-1-beta AlphaLISA Primary Screen | THP-1 LPS/ATP IL-1B secretion, AlphaLISA, 16 h; hits give low values | activity change, % at 57.5 µM | 360,000 tested, 4.7% active | AID 743279, 2014; in the data active means activity change below about -50%; inconclusive means mostly about -30% to -49%
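THP-1 cells pretreated 1 hr with compounds (up to 57.5 uM final), then stimulated with LPS (250 ng/mL final) plus ATP (1.25 mM final); secreted IL-1B measured by AlphaLISA after 16 hr, decreased signal indicating inhibition.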
The depositor's hits bear a star; i = inactive; ? = inconclusive; / = no result shown; [ ] = another dose, or the depositor's remark. In the library only some 19% were active in any assay of this set; here they are far more common. Unless noted, the call rests on the fitted dose curve; in most records, active means well fitted curve in the direction sought with a large enough effect; inconclusive means small, poorly fitted or top-dose-only effect, or another doubt; inactive means no such curve, though single readings can be large; an effect the other way counts as inactive or inconclusive. Unless noted, on the % scale 0 is the no-effect control and ±100 the full control effect.

SMILES	HT1080 IDH1KD tx	DT40 TDP1 CPT	HT1080-NT tox	DT40 TDP1 no CPT	IL1B secr inh
CCOC(=O)N1CCN(Cc2cn[nH]c2-c2cc3ccccc3o2)CC1	-5%	-17%	-2%	-8%	?
Cc1ccc(-c2onc(C)c2C)cc1S(=O)(=O)N1CC(C)Oc2ccccc21 (configuration not stated)	?	?	-26%	?	25
c1ccc2c(c1)nnn2Cn1nnc2ccccc21	10%	1%	5%	-24%	30
O=C(CN1CCN(c2ccccc2O)CC1)Nc1ccc2c(c1)OCCCO2	15%	-3%	2%[9.24 µM]	13%	-50*
CCOc1ccccc1NC(=O)COC(=O)c1cccc(-c2ccc(OC(C)=O)cc2)c1	-6%	?	-20%	26µM*	i
CCOc1ccccc1NC(=O)CC(c1ccc(F)cc1)N1Cc2ccccc2C1=O (configuration not stated)	/	16µM*	/	16µM*	/
COc1ccc(C2CC(c3ccccc3)=NN2C(=O)CN2CCN(Cc3ccccc3)CC2)cc1 (configuration not stated)	5%	?	10%	26µM*	-66*
O=C(Nc1ccc(-c2nnc3n2CCCCC3)cc1)c1cc2ccccc2o1	-6%	?	0%	?	-199*
COc1ccc(CN2C(=O)c3ccccc3C(/C=N\OCc3ccc(F)cc3)C2=O)cc1 (configuration not stated)	?	?	-25%	8.2µM*	0
O=C(Nc1ccc(Cn2cccn2)cc1)c1ccc(COc2ccccc2Br)cc1	?	13µM*	?	15µM*	-60*
Cc1occc1C(=O)N1CCN(c2ccc(Cl)c(Cl)c2)CC1	-17%	?	0%	16µM*	-23
Cc1ccc(CNc2ncnc3sc(C(=O)N4CCCC(C(N)=O)C4)c(C)c23)o1 (configuration not stated)	/	-12%[9.04 µM]	/	-21%	/
Cc1cc(C)c2c(N)c(C(=O)c3ccc(Cl)cc3Cl)sc2n1	-9%	?	-11%	18µM*	-2
Cc1cc2c(n1-c1ccc(C(=O)NCc3ccccc3Cl)cc1)CCCC2	/	23µM*	/	18µM*	/
Cc1nn(C)c(NC(=O)c2ccc(Cl)cc2Cl)c1Br	0%	?	0%	-41%	-17
CC1CCCCN1C(=O)CSc1nc2ccccc2[nH]1 (configuration not stated)	22%	3%	22%	0%	-9
Cc1cc(-c2ccc(S(=O)(=O)Nc3cccc(Cl)c3C)cc2)on1	/	6.5µM*	/	6.5µM*	/
CCc1cccc(NC(=O)CS(=O)Cc2nc(-c3ccc(C)cc3)oc2C)c1 (configuration not stated)	-9%	?	-5%	16µM*	9
Cc1cc(NC(=O)c2ccco2)ccc1NC(=O)c1ccco1	-26%	?	?	?	-10
Cc1cc(C)cc(OCC(=O)Nc2nc3c(s2)CC(C(C)(C)C)CC3)c1 (configuration not stated)	/	18µM*	/	23µM*	/
CCCCCOc1c(Cl)cc(C(=O)N(Cc2ccc(C)o2)C2CCS(=O)(=O)C2)cc1Cl (configuration not stated)	/	18µM*	/	16µM*	/
CC(C)(C)Cn1nc(-c2ccc(Cl)cc2)c2c(N)ncnc21	/	8.4µM*	/	?	/
CCC1=NN(C(=O)C(=O)Nc2ccc(Br)cc2)C(O)(C(F)(F)F)C1 (configuration not stated)	?	-12%	21µM*	-3%	44
Cc1ccc([C@@H]2CC=C(C(=O)O)[C@H](c3ccc(C(C)(C)C)cc3)N2S(=O)(=O)c2ccc(C)cc2)cc1	?	?	?	?	2
Cc1nc2ccccc2c(=O)n1/N=C/c1cc(Br)ccc1O	?	?	?	?	229
SMILES	HT1080 IDH1KD tx	DT40 TDP1 CPT	HT1080-NT tox	DT40 TDP1 no CPT	IL1B secr inh
CCCSc1nnc(Cn2c(=O)sc3ccccc32)n1-c1ccccc1	12%	?	9%	18µM*	15
Cc1cc2ccccc2c(=O)n1CC(=O)NCC(=O)N(C)C1CCCCC1	9%	1%	13%	-2%	-6
CC(OC(=O)c1cc(S(=O)(=O)N2CCOCC2)ccc1F)C(=O)NC1CCCCC1C (configuration not stated)	6%	-19%	5%	-22%	4
Cc1ccc(S(=O)(=O)N2CCCCC2)cc1NS(=O)(=O)c1ccccc1F	-14%	22%	-3%	-18%	24
CCN(CC1CCCN(CCc2cccc(F)c2)C1)C(=O)c1cc(C)oc1C (configuration not stated)	-1%	?	-2%	?	?
N#C/C(=C\c1c[nH]c2ccccc12)C(=O)NC1CCCC1	2%	16µM*	-15%	16µM*	0
Cc1cccc(C)c1NC(=S)N(CCN(C)C)C(C)c1ccccn1 (configuration not stated)	0%	0%	5%	-17%	0
O=C(CS(=O)(=O)c1cccc2nsnc12)Nc1ccc(F)cc1F	/	-27%	/	3%	/
COc1ccc(/C=C2\SC(=S)NC2=O)cc1OS(=O)(=O)c1ccc(NC(C)=O)cc1	16µM*	?	21µM*	?	14
O=c1cc(-c2ccccc2)c2ccc3c(c2o1)CN(Cc1ccccc1)CO3	/	-14%	/	?	/
Cn1cc(C(C[N+](=O)[O-])c2ccccc2)c2ccccc21 (configuration not stated)	?	?	?	?	52
CCCCCCC(=O)Nc1nc(C)c(-c2csc(Nc3ccccc3OC)n2)s1	-14%	?	-6%	21µM*	-1
CSCCC(NC(=O)COc1ccccc1)C(=O)N1CCN(c2ccccc2Cl)CC1 (configuration not stated)	-8%	?	2%	?	-10

Screens: PubChem, National Center for Advancing Translational Sciences (NCATS)
